The term AC50 denotes the concentration giving half of the maximal activity seen.

Records with an inconclusive call do not appear. Calls of active or inactive are those of the source. The calls were made as follows: active = hit-call score of the fitted dose curve at least 0.9, where 1 is the maximum; inconclusive = response in the unintended direction; inactive = score below 0.9.

For experiment [1], the target named is human Tropomyosin Receptor Kinase A (TRKA), NTRK1 (gene 4914) (UniProt P04629). In words: NVS_ENZ_hTrkA: NovaScreen (NVS) Enzymatic Assay for human Tropomyosin Receptor Kinase A (TRKA) (AID 2283224). The essentials:
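Recombinant human TrkA activity read after 1 h by fluorescence with electrophoretic mobility shift separating substrate and product. Primary screen in duplicate at 25 uM; actives were rerun in concentration-response up to 50 uM. Loss of signal versus DMSO.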

For experiment [2], the target named is human Vascular Endothelial Growth Factor Receptor 1 (VEGFR1), FLT1 (gene 2321) (UniProt P17948). Put plainly: NVS_ENZ_hVEGFR1: NovaScreen (NVS) Enzymatic Assay for human Vascular Endothelial Growth Factor Receptor 1 (VEGFR1) (AID 2283226). The essentials:
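Cell-free assay of recombinant human VEGFR1 kinase with substrate, measured 1 h after dosing; fluorescence with electrophoretic mobility-shift separation of substrate and product, referenced to DMSO; primary screen at 25 uM in duplicate, actives then run in concentration series.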

The target of experiment [3] is rat Acetylcholinesterase (AChE), Ache (gene 83817) (UniProt P37136). In words: NVS_ENZ_rAChE: NovaScreen (NVS) Enzymatic Assay for rat Acetylcholinesterase (AChE) (AID 2283233). The method, then: NVS_ENZ_rAChE is a biochemical, single-readout assay that uses extracted gene-proteins from Rat brain membranes in a tissue-based cell-free assay. Measurements were taken 0.33 hour after chemical dosing in a 96-well plate.NVS_ENZ_rAChE is one of one assay component(s) measured or calculated from the NVS_ENZ_rAChE assay. It is designed to make measurements of enzyme activity, a form of enzyme reporter, as detected with absorbance signals by Colorimetric technology.Data from the assay component NVS_ENZ_rAChE was analyzed into 1 assay endpoint. This assay endpoint, NVS_ENZ_rAChE, was analyzed in the positive analysis fitting direction relative to DMSO as the negative control and baseline of activity. Using a type of enzyme reporter, loss-of-signal activity can be used to understand changes in the enzymatic activity as they relate to the gene Ache. Furthermore, this assay endpoint can be referred to as a primary readout, because this assay has produced multiple assay endpoints where this one serves a enzymatic activity function. To generalize the intended target to other relatable targets, this assay endpoint is annotated to the esterase intended target family, where the subfamily is acetylcholinesterase. […]

The test system of experiment [4] is rat Monoamine Oxidase, MAO-A, Peripheral (MAOAP), gene 29253. In words: NVS_ENZ_rMAOAP: NovaScreen (NVS) Enzymatic Assay for rat Monoamine Oxidase, MAO-A, Peripheral (MAOAP) (AID 2283237). An outline of the steps:
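Rat liver mitochondrial membranes served as the MAO-A source, with enzyme activity measured by radiometric scintillation counting 1.17 hours after dosing. Loss of signal was fitted against DMSO; primary screen used 25 uM in duplicate, follow-up used concentration series.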

human Tropomyosin Receptor Kinase A (TRKA), NTRK1 (gene 4914), sequence (P04629 whole entry, looked up): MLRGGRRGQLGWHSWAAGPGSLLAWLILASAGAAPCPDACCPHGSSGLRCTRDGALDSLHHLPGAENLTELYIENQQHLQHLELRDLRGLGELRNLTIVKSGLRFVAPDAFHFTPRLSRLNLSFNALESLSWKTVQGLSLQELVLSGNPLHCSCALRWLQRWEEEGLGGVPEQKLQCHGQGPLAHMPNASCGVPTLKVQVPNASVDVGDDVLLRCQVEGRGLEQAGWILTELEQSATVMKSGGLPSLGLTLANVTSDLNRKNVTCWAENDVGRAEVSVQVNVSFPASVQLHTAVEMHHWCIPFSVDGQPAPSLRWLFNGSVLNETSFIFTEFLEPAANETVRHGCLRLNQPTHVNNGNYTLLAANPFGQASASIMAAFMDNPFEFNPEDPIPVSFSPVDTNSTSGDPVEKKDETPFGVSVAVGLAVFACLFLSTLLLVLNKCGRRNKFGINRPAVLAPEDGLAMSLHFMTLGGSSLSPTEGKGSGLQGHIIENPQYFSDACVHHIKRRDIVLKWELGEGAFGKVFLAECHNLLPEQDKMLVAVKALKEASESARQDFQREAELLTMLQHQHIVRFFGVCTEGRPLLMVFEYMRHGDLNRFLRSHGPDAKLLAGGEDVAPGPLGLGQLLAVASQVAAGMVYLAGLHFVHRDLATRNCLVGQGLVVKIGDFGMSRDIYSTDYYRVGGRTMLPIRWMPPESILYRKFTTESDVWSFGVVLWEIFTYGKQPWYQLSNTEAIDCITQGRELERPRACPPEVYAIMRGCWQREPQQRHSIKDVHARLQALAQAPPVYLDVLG
human Vascular Endothelial Growth Factor Receptor 1 (VEGFR1), FLT1 (gene 2321), sequence (P17948 whole entry, looked up): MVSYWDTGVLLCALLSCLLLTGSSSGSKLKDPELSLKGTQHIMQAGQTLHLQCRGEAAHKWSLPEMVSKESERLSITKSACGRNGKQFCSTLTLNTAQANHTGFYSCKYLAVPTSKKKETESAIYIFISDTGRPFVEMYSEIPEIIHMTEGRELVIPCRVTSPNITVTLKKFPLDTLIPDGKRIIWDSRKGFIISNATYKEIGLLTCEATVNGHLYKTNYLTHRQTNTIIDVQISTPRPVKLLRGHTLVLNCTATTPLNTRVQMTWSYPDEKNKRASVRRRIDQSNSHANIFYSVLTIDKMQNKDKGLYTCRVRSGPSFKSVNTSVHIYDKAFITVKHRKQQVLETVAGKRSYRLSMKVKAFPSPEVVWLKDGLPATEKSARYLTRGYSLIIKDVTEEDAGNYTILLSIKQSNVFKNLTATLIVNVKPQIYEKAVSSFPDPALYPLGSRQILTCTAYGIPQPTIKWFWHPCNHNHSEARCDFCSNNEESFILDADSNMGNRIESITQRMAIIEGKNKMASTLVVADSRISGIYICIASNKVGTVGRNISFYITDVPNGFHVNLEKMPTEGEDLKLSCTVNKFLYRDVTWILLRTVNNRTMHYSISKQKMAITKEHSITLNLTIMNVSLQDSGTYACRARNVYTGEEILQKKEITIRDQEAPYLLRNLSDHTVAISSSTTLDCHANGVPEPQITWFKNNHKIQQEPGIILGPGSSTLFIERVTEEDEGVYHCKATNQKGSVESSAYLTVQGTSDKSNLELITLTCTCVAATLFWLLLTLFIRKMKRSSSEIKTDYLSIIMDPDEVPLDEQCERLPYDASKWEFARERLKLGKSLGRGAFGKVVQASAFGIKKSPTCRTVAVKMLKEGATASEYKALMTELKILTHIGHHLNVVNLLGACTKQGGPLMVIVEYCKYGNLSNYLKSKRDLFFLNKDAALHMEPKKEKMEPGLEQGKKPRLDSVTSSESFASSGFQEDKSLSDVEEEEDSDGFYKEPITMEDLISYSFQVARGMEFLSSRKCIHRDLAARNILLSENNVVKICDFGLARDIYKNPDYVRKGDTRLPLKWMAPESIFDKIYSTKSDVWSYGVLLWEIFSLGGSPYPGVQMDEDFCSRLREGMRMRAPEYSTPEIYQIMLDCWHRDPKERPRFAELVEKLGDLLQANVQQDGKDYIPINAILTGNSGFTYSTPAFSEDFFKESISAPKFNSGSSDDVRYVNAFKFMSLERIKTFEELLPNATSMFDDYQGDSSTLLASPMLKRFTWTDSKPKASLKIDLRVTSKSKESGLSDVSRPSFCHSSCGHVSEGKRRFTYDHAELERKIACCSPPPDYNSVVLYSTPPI
rat Acetylcholinesterase (AChE), Ache (gene 83817), sequence (P37136 whole entry, looked up): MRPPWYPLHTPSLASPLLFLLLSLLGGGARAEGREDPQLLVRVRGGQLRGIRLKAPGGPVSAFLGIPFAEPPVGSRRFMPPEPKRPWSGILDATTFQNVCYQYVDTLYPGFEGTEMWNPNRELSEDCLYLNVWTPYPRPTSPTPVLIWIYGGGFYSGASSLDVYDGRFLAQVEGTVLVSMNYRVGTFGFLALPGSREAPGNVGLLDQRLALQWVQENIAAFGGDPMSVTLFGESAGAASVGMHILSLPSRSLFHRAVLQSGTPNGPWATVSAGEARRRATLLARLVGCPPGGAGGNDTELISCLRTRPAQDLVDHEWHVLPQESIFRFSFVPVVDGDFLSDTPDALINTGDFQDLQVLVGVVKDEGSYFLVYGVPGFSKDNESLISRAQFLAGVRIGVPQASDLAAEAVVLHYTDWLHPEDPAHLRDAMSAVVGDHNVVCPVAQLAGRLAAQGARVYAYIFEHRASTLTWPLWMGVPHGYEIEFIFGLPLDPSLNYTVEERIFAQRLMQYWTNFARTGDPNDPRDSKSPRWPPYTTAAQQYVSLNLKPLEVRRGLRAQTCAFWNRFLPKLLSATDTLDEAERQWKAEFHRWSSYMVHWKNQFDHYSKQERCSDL

Consider `ClC1=C(Cl)C2(Cl)C3C(Cl)C(Cl)CC3C1(Cl)C2(Cl)Cl` (stereo not drawn), for which the compound was classed as inactive in experiment [1]. On to `O=[N+]([O-])c1ccccc1`, for which the compound was called inactive in experiment [1]. In the case of `Cc1ccc2c(c1N)C(=O)c1ccccc1C2=O`, the AC50 in experiment [2] was 25 µM (active). Regarding `CC(C)(C)c1ccc(O)cc1`, the compound was classed as inactive in experiment [2]. Regarding `CCCCN(CCCC)SN(C)C(=O)Oc1cccc2c1OC(C)(C)C2`, in experiment [3], the AC50 is 1.13 µM (active). For `Nc1cc2c3c(c1)C(c1ccccc1)=N[C@@H](NC(=O)c1cccnc1)C(=O)N3CC2`, in experiment [3], the call was inactive. In the case of `ClC(Cl)c1ccccc1`, the result in experiment [4] was inactive.

For the compound `Cc1ccc(O)cc1C`, the compound was called inactive in experiment [4].

Values taken from PubChem BioAssay (EPA / NIEHS).
